The values below come from PubChem BioAssay (EPA / NIEHS).

Records with an inconclusive call do not appear. The source made the active and inactive calls. The calls were made as follows: active = hit-call score of the fitted dose curve at least 0.9, where 1 is the maximum; inconclusive = response in the unintended direction; inactive = score below 0.9.

Test [1] concerns the target Androgen Receptor/SRC-1 Co-activator, AR (gene 367) (UniProt P10275). The experiment in a line: OT_AR_ARSRC1_0960: Odyssey Thera (OT) 16-hour HEK293T Protein-Complementation Assay for Androgen Receptor/SRC-1 Co-activator (AID 2283353).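 Also: actives raise the signal above DMSO so potency reflects increased AR and SRC-1 complex.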 The essentials: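 Endpoint is gain-of-signal N/C fluorescence ratio in the 488 nm channel versus DMSO, from at least 400 cells per image, measured 16 h post-dosing. Cells: HEK293T stably carrying split-Venus AR/SRC-1 complementation constructs.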

The target is the same in test [2]. Put plainly: OT_AR_ARSRC1_0480: Odyssey Thera (OT) 8-hour HEK293T Protein-Complementation Assay for Androgen Receptor/SRC-1 Co-activator (AID 2283354).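 Also: hits raise the complementation signal above DMSO so AC50 marks enhancers.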 The procedure, abridged: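 After 8 h dosing, stably expressing HEK293T cells with split-Venus AR/SRC-1 fusions were imaged (488, 635nm). The 488nm N/C ratio per image gave the endpoint, analysed in the positive direction against DMSO.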

Test [3] concerns the target Estrogen receptor beta (Homo sapiens) (UniProt Q92731). The experiment in a line: OT_ER_ERbERb_0480: Odyssey Thera (OT) 8-hour HEK293T Protein-Complementation Assay for Estrogen Receptor-beta/-beta Homodimer (AID 2283357).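 Also: active means signal gain over DMSO baseline.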 The procedure, abridged: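 Fluorescence gain from complemented reporter fragments on ER-beta LBD homodimer in HEK293T was quantified against DMSO controls after 8 h treatment, fixation in 4% formaldehyde and Draq5 staining.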

In test [4] the target is Estrogen receptor (Homo sapiens) + Estrogen receptor beta (Homo sapiens) (UniProt P03372+Q92731). Put plainly: OT_ER_ERaERb_1440: Odyssey Thera (OT) 24-hour HEK293T Protein-Complementation Assay for Estrogen Receptor-alpha/-beta Homodimer (AID 2283356).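 Also: heteromer of ER alpha and ER beta binding domains; hits raise reporter fluorescence and both agonists and antagonists give an increase.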 The essentials: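 Stable HEK293T PCA line, ERα LBD 310-547 + ERβ LBD 263-489 fused to reporter fragments; 24 h treatment; fluorescence read by laser scanning cytometry; positive fitting direction relative to DMSO.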

The target in test [5] is human Thyroid Receptor Alpha (TRa), THRA (gene 7067) (UniProt P10827). Put plainly: NVS_NR_hTRa_Antagonist: NovaScreen (NVS) Nuclear Receptor Binding Assay for human Thyroid Receptor Alpha Antagonism (TRa) (AID 2283362).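 Also: activity is loss of signal relative to DMSO baseline.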 The procedure, abridged:
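Extracted protein, cell-free; 1 h incubation after dosing; AlphaLISA chemiluminescence binding readout. DMSO = baseline/neg ctrl; signal loss = activity. Primary: duplicate, 25 uM; secondary: conc. series on actives.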

In test [6] the target is Retinoic acid receptor alpha (Homo sapiens) (UniProt P10276). The experiment in a line: NVS_NR_hRAR_Antagonist: NovaScreen (NVS) Nuclear Receptor Binding Assay for human Retinoic Acid Alpha Receptor Antagonism (RAR) (AID 2283358). The procedure, abridged: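 Chemicals were first tested in duplicate at 25 uM, then actives in concentration series, in a cell-free TR-FRET antagonist binding format. Measurements were taken 2 hours after dosing and loss of signal was evaluated against DMSO controls.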

In test [7] the target is human Peroxisome Proliferator-activated Receptor alpha (PPARa), PPARA (gene 5465) (UniProt Q07869). The experiment in a line: NVS_NR_hPPARa: NovaScreen (NVS) Nuclear Receptor Binding Assay for human Peroxisome Proliferator-activated Receptor alpha (PPARa) (AID 2283359).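 Also: activity means loss of TR-FRET signal versus DMSO baseline.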 The essentials:
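One-hour incubation, cell-free extracted protein, TR-FRET binding readout; signal loss vs DMSO scored. Screen: 25 uM duplicates, confirmatory dose series for actives.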

Chain of Estrogen receptor beta (Homo sapiens) (Q92731 whole entry, looked up, the tested form may be a part): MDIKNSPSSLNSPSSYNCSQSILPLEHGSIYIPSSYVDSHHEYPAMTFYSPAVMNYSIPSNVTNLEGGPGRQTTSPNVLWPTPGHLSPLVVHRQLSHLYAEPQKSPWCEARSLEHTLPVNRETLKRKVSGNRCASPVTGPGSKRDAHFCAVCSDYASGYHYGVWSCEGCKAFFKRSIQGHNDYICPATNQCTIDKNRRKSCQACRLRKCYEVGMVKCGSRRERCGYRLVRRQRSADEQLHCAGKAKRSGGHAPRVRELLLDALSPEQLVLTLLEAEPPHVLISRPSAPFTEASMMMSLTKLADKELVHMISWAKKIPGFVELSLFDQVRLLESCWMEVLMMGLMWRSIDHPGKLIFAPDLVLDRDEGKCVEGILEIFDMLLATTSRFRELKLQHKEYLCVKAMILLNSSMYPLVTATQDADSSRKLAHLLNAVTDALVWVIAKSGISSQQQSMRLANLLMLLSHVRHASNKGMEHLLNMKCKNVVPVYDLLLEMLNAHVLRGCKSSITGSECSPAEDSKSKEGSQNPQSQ
Chain of Androgen Receptor/SRC-1 Co-activator, AR (gene 367) (P10275 whole entry, looked up): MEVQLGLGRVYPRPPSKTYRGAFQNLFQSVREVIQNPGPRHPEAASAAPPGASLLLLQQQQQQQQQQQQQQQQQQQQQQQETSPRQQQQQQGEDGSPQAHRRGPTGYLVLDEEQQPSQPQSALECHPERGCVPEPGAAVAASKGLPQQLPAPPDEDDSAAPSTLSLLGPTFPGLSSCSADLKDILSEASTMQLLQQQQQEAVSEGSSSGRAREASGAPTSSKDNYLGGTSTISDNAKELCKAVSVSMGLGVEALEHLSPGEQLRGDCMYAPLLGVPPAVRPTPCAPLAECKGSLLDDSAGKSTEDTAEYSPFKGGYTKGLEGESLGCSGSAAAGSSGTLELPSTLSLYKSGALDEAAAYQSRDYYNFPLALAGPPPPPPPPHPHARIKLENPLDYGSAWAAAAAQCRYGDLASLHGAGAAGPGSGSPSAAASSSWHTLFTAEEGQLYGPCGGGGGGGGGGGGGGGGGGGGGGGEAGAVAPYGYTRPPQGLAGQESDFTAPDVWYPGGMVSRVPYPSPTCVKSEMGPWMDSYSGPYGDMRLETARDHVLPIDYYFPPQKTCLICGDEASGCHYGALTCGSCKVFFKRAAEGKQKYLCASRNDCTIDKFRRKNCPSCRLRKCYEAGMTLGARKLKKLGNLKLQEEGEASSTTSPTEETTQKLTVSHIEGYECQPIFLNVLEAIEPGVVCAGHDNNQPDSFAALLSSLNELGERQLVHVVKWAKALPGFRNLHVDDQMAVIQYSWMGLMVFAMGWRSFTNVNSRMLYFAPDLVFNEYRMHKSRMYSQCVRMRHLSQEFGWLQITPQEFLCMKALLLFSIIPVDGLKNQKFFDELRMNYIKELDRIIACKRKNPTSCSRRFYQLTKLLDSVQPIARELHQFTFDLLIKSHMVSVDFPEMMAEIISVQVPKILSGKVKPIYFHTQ
Chain of human Thyroid Receptor Alpha (TRa), THRA (gene 7067) (P10827 whole entry, looked up): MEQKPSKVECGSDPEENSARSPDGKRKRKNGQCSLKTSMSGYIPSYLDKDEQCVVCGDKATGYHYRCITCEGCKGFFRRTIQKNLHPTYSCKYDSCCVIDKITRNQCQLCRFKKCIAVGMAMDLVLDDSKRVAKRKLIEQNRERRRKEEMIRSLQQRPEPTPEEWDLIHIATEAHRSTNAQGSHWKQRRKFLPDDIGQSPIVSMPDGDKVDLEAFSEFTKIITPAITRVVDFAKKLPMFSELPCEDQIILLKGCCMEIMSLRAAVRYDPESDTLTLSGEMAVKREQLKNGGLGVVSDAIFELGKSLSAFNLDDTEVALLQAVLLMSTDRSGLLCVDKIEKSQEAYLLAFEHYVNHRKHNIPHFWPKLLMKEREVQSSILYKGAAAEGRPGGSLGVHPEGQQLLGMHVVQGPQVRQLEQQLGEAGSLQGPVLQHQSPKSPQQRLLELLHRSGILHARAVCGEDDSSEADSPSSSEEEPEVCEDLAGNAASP
Chain of Estrogen receptor (Homo sapiens) + Estrogen receptor beta (Homo sapiens) (P03372 whole entry, looked up, the tested form may be a part): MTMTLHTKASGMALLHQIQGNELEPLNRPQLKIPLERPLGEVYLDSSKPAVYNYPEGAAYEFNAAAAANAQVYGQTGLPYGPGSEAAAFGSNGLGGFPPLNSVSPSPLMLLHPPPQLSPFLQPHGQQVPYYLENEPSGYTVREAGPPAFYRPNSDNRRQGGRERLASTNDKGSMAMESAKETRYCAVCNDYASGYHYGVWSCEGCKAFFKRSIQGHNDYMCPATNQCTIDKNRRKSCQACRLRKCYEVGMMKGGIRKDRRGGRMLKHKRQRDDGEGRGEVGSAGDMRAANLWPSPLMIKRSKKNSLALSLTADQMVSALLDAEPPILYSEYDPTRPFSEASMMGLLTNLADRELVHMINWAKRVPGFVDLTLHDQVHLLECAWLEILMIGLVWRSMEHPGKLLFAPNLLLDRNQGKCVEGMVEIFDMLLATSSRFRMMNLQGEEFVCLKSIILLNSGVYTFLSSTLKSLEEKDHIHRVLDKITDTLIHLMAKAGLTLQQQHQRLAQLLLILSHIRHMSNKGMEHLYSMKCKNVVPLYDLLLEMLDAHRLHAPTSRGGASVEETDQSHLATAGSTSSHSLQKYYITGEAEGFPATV
Chain of Estrogen receptor (Homo sapiens) + Estrogen receptor beta (Homo sapiens) (Q92731 whole entry, looked up, the tested form may be a part): as the sequence (Q92731 whole entry, looked up, the tested form may be a part) above
Chain of human Peroxisome Proliferator-activated Receptor alpha (PPARa), PPARA (gene 5465) (Q07869 whole entry, looked up): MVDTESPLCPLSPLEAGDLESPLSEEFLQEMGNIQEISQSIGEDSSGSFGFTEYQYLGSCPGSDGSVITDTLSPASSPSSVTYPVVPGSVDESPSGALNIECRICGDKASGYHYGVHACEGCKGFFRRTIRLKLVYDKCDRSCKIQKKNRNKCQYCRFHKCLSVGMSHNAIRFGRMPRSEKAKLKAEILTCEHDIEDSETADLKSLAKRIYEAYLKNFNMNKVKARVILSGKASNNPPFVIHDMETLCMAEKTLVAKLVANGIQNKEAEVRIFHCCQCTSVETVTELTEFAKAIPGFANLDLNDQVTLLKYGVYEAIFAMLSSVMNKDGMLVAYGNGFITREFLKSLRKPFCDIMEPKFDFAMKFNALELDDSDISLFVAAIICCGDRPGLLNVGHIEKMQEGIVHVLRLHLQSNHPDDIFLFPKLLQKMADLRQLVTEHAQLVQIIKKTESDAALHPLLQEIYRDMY
Chain of Retinoic acid receptor alpha (Homo sapiens) (P10276 whole entry, looked up): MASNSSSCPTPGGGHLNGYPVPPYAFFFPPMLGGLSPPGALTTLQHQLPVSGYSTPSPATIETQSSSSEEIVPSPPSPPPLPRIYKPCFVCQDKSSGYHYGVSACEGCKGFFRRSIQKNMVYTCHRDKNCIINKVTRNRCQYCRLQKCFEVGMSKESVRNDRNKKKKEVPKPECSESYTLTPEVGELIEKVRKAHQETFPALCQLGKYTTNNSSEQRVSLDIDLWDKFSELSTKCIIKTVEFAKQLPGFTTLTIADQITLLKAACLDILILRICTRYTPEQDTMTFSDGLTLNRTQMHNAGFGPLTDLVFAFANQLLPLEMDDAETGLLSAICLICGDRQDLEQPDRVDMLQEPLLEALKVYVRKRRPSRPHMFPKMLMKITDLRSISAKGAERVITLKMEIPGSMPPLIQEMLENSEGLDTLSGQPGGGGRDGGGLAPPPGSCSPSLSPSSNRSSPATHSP

Regarding `CCc1ccc(O)cc1`, the compound was called inactive in test [1], in test [2] and in test [3]. Turning to `c1ccc(Oc2ccccc2)cc1`, the result in test [3] was inactive. Turning to `CSCCC=O`, the call in test [3] was inactive. As for `CCCCCCCCSCCO`, the compound was called inactive in test [1] and in test [2]. As a reminder, the AC50 is the concentration at which the activity in the assay is half-maximal. As to `CCc1cc(Cc2cc(CC)cc(C(C)(C)C)c2O)c(O)c(C(C)(C)C)c1`, the AC50 in test [1] is 10.7 µM (active); in test [2] it was 15.8 µM (active). Besides, the outcome in test [3] was inactive. Regarding `CCCCCCCCCCCC(=O)OCC(O)CO` (configuration not stated), the result in test [4] and in test [3] was inactive. `CC(C=O)Cc1ccc(C(C)(C)C)cc1` (configuration not stated): the compound was called inactive in test [2] and in test [3]. With `OCc1cccc(Oc2ccccc2)c1`, the outcome in test [1] and in test [2] was inactive. Further, the AC50 in test [3] is 47.7 µM (active). Take `CC(=O)O[C@@H]1CC2CCC1(C)C2(C)C` (some centres not stated): the outcome in test [1] was inactive.

On to `CCCCCCCCCCCCCC(=O)OCC(O)CO` (configuration not stated), for which the compound was called inactive in test [1], in test [2] and in test [3]. Take `Nc1ccc(N)c2c1C(=O)c1ccccc1C2=O`: the AC50 in test [1] is 35.3 µM (active). The compound was classed as inactive in test [2], in test [3] and in test [5]. In the case of `CCCC(=O)OC(C)(C)Cc1ccccc1`, the compound was classed as inactive in test [3].

As to `CCCCC1CCC(O)CC1` (configuration not stated), the call in test [1] and in test [2] was inactive. Take `Cc1ccc(S(=O)(=O)Oc2ccc(N=Nc3ccc(-c4ccc(N=Nc5c(O)ccc6cc(S(=O)(=O)O)cc(S(=O)(=O)O)c56)c(C)c4)cc3C)cc2)cc1`: the call in test [1], in test [2], in test [3], in test [6] and in test [7] was inactive. For the same compound, the AC50 in test [5] was 3.09 µM (active).

With `ON=C1CCCCC1`, the compound was called inactive in test [3]. Still for that read-out and setting: the entry for `Nc1ccccc1[N+](=O)[O-]` is “inactive”. The same measure, in the same setting: the entry for `CCCCOC(=O)CCCCCCCC(=O)OCCCC` is “inactive”; for `OCC#CCO` it is “inactive”; for `CCCCCCCCN1CCCC1=O` it is “inactive”. With `CC(C)c1ccccc1O`, in test [3], the result was inactive. Take `C[Si](C)(C)O[Si](C)(C)C`: the compound was called inactive in test [3]. For the compound `CC(C)Nc1nc(N)nc(Cl)n1`, in test [3], the result was inactive. In the case of `CCCCCCCCCC(=O)OC`, the compound was classed as inactive in test [3]. On to `O=C1NC2NC(=O)NC2N1` (configuration not stated), for which the AC50 in test [3] is 22.1 µM (active). In the case of `CCCCCCC(=O)c1ccccc1`, in test [3], the compound was called inactive. Still for that read-out and setting: as for `CC1CC(O)CC(C)(C)C1` (configuration not stated), the entry is “inactive”; as for `C=Cc1ccc(C)cc1`, “inactive”. As to `COC(=O)c1ccc(C)cc1C1=NC(C)(C(C)C)C(=O)N1` (configuration not stated) (tested in a mixture with another compound), the compound was called inactive in test [3].

As to `C=C(C)[C@@H]1CC=C(C)C(=O)C1`, the compound was classed as inactive in test [3]. Consider `CCCCCCC(C)(C)S`, for which, in test [3], the compound was called inactive.

In the case of `CCOC(=O)c1ccc(N)cc1`, in test [3], the compound was classed as inactive. As for `CN1CCOCC1`, the call in test [3] was inactive. With `C=C1CC[C@H](O)C/C1=C/C=C1\CCC[C@]2(C)[C@@H]([C@H](C)/C=C/[C@H](C)C(C)C)CC[C@@H]12`, in test [3], the compound was classed as inactive. Still for that read-out and setting: as for `C=CC(C)(O)CCC=C(C)C` (configuration not stated), the entry is “inactive”; as for `O=Cc1ccccc1S(=O)(=O)O`, “inactive”. Consider `C#CC(C)(O)CC(C)C` (configuration not stated), for which the compound was called inactive in test [3]. Take `C=C[Si]1(C)O[Si](C)(C=C)O[Si](C)(C=C)O[Si](C)(C=C)O1` (configuration not stated): in test [3], the half-maximal activity concentration (AC50) is 23.8 µM (active). On to `C=CC(=O)OCCCC`, for which, in test [3], the outcome was inactive. Same read-out and setting: as for `CCC1(C)NC(=O)NC1=O` (configuration not stated), the entry is “inactive”; as for `CCOc1ccccc1O`, “inactive”; as for `CN1C(=O)c2ccccc2C1=O`, “inactive”.

In the case of `CCCCC(CC)COC(C)=O` (configuration not stated), the compound was classed as inactive in test [3].
